The full list was thinned out, with hits kept by preference. How many sequences the whole screen found active is unknown. Unmarked numbers belong to inactive results.
Each sequence was assayed on T1, Caupolican (Caup) homeodomain DNA-binding domain (assay: PBM E-score (8-mer, recovered from the published 9-mer minima) (E-score (dimensionless, -0.5 to 0.5)); Drosophila protein; higher = stronger relative binding preference, active = 0.31 or more).
T1 sequence: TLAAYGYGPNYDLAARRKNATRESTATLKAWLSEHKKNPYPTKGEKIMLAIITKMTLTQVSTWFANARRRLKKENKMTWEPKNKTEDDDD
How it was run: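 Caup's homeodomain DNA-binding domain (residues 214-303) was produced by in vitro transcription and translation and applied at 100 nM to custom-designed protein binding microarrays. Each value is an enrichment score giving relative binding preference for a short DNA word; higher means stronger. Published 9-mer scores were the minimum of their two constituent 8-mer scores, and the 8-mer values were recovered from those minima. A cutoff of 0.31 marks candidate binding sequences.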

Row | Sequence | PBM E-score
1 | ACTACAAG | ≥ 0.378 (active)
2 | CCGCGTTA | -0.054
3 | CAAACTGC | -0.0256
4 | CTCATGGA | 0.0584
5 | ACTATGTC | 0.302
6 | AGTGACGC | -0.155
7 | CTGTCAAA | 0.164
8 | AACGTGTC | 0.257
9 | GCTGGTAC | 0.0272
10 | ATACAAGG | 0.283
11 | GTGTAACA | 0.397 (active)
12 | TAAACGCA | 0.034
13 | CTATGTGA | 0.137
14 | AAATGTAT | 0.241
15 | GGACCCAC | -0.208
16 | AACAAGAG | 0.243
17 | TATGTCCA | 0.214
18 | AGCACACA | 0.0184
19 | ATCGTTCG | 0.0642
20 | TCCATGGA | 0.0552
21 | GCAAGTGC | -0.0754
22 | GCACATAA | 0.0651
23 | CGGAGTGC | -0.159
24 | GGCCGCGA | -0.26
25 | GTGTCAAC | 0.272
26 | CCATGCTC | -0.00716

Row | Sequence | PBM E-score
27 | CGTGTTAA | ≥ 0.33 (active)
28 | CAAGCTAG | -0.0491
29 | AACATGGA | 0.325 (active)
30 | ATGACAAT | 0.274
31 | CAACAATG | 0.323 (active)
32 | AGACCGGG | -0.179
33 | GCTTGTAA | 0.384 (active)
34 | ACGTATCG | 0.15
35 | ATGTTAAT | 0.352 (active)
36 | CACCTTGC | 0.00581
37 | AAAGGATA | 0.105
38 | TCTGTTAA | 0.173
39 | ATCTTGTG | 0.18
40 | CATTTACA | 0.239
41 | CCGCAGAA | -0.0611
42 | AGCGACAC | 0.188
43 | GAATAGTC | -0.00141
44 | ACACGGTC | 0.219
45 | AGTAACAA | 0.266
46 | ATGGTTGG | -0.0636
47 | ATAACACG | ≥ 0.334 (active)
48 | AGGTTACG | -0.0221
49 | AGGGCAAC | -0.0847
50 | AGTAACAG | 0.19
51 | AGCGTCTA | -0.0661
52 | AAGCTCCT | -0.0876

Row | Sequence | PBM E-score
53 | CAAACATG | 0.391 (active)
54 | AATGTACT | 0.269
55 | AGAACAAA | 0.191
56 | CGACATCC | 0.134
57 | GGTACAAC | 0.32 (active)
58 | TAATAACA | 0.319 (active)
59 | CTGTCCGC | -0.11
60 | AACATCTC | 0.254
61 | ACGTAGCT | 0.0358
62 | CGAACATA | 0.343 (active)
63 | CATGTTCA | 0.396 (active)
64 | GGCAAGCA | -0.119
65 | ACTGTTAA | 0.0659
66 | ACAAGTAG | 0.351 (active)
67 | CAATTACC | -0.00996
68 | AAGTACTA | 0.197
69 | GAGAGCTC | -0.215
70 | ACAACGTA | 0.255
71 | AACATACA | 0.361 (active)
72 | CTTTCCTA | -0.094
73 | CCGCATAG | -0.0554
74 | GATACATC | 0.297
75 | GAACACAA | 0.317 (active)
76 | AGAACAGG | 0.139
77 | TATACAGA | 0.217
78 | AGGATGAA | -0.102

Row | Sequence | PBM E-score
79 | AACACGTA | 0.316 (active)
80 | AATCCCCC | -0.256
81 | GCATGAGA | -0.0059
82 | GCCCGTCC | -0.243
83 | ATACATCA | 0.334 (active)
84 | CGCATGGA | -0.0924
85 | GAGTAACA | 0.206
86 | CTGTCATA | 0.246
87 | ACTCCGAG | -0.0336
88 | ACAAGCAC | 0.246
89 | GCTTAAAA | -0.0795
90 | CGTACATC | 0.263
91 | CATGTAAA | 0.421 (active)
92 | CTTGCTGC | -0.0454
93 | GAGTTATC | 0.0344
94 | ATAGACAG | 0.16
95 | ACTTCGAT | 0.0903
96 | AATCTCAG | 0.0346
97 | GAAATGTC | 0.114
98 | ATGACATC | 0.333 (active)
99 | ACAAACCT | 0.0926
100 | AACATGCA | 0.392 (active)
101 | AACAAGTG | 0.334 (active)
102 | AAACTTTC | -0.0217
103 | CCATGGCA | -0.0986
104 | AGTTACAG | 0.189

Row | Sequence | PBM E-score
105 | ATGTACAA | 0.453 (active)
106 | AACCGGCG | -0.0557
107 | AAAACGTG | 0.0311
108 | GACATGGA | 0.345 (active)
109 | GTCATGCA | 0.111
110 | CACATACA | 0.232
111 | AGTAACGA | 0.107
112 | CTCGTACA | 0.238
113 | ACCCGCAG | -0.142
114 | CGTTACAA | 0.289
115 | ATAGGGGA | -0.137
116 | ATAAACAA | 0.254
117 | GGGCTGAC | -0.108
118 | CTTTTCGC | -0.012
119 | ACATGAGA | 0.344 (active)
120 | ATGTCAAC | 0.324 (active)
121 | AGGTGTTA | 0.207
122 | GCAGAAGA | -0.113
123 | AGGTAACT | 0.0502
124 | CTTATACA | 0.11
125 | CTGTGCGA | -0.0551
126 | GATTGACA | 0.276
127 | ACTACACC | 0.281
128 | AACACATC | 0.202
129 | ACCATGGT | 0.127
130 | ATTACAAT | 0.298

Row | Sequence | PBM E-score
131 | ATAGTCGG | -0.0656
132 | CAAGTTCA | 0.0645
133 | GAACTACA | 0.314 (active)
134 | GTTACGGA | 0.0254
135 | ACATGGCA | 0.307
136 | AATGTCAG | 0.197
137 | TACACGCA | 0.29
138 | AATACACG | 0.343 (active)
139 | TTTGAAAA | 0.105
140 | CATCTCAG | -0.0232
141 | AGTCGTCC | -0.0214
142 | ATCGTGTC | 0.336 (active)
143 | CATGTAGA | 0.391 (active)
144 | ATAAAGGC | -0.111
145 | AAACATGG | 0.321 (active)
146 | ACTACACA | ≥ 0.357 (active)
147 | CTGGCCAG | -0.181
148 | GAAAATCA | 0.141
149 | AATGTAAC | 0.295
150 | CGGCTATC | -0.134
151 | AATATTTC | 0.0671
152 | ACCAATCC | -0.0418
153 | CGCTTGAA | 0.0019
154 | AACGTACC | 0.0531
155 | AAACATGT | 0.443 (active)
156 | CCCGTGAA | -0.0554

Row | Sequence | PBM E-score
157 | GGTAGCGA | -0.0452
158 | AAGCCGGG | -0.179
159 | CGTCAACA | 0.0802
160 | CGATAACA | 0.244
161 | GGATGTGA | 0.081
162 | CCTGTACG | 0.0896
163 | CTTTACAC | 0.289
164 | GAAACTGC | -0.184
165 | CTAGGACA | 0.241
166 | GTCATGTA | 0.43 (active)
167 | CCATGATA | 0.0656
168 | AATAGAGA | 0.041
169 | CTTGTTCC | ≥ 0.337 (active)
170 | GGTCCGAC | -0.0703
171 | CAAGGGCC | -0.135
172 | CTGTACAC | 0.284
173 | GGCTTAGA | -0.112
174 | CGGTACAA | 0.234
175 | CTTCCGGA | -0.173
176 | CATGTTAA | 0.446 (active)
177 | AGTTGTTC | 0.261
178 | GTACATAC | 0.307
179 | CGGTTGTC | 0.185
180 | GGCCGTAA | -0.148
181 | AACCGATG | 0.0188
182 | AAGAGACA | 0.124

Row | Sequence | PBM E-score
183 | CCAGTTCC | -0.2
184 | ATGACAAG | ≥ 0.378 (active)
185 | CCCTAGAA | -0.0811
186 | AACATCTG | 0.22
187 | ATAGGCGA | -0.0622
188 | ATTGTTCA | 0.184
189 | AGATGTAT | 0.29
190 | ATTAGTTC | 0.154
191 | GGGGTACA | 0.0877
192 | ACGTTCCG | -0.0768
193 | AATGTTCC | 0.2
194 | GGAGGCAC | -0.154
195 | TATTGTCA | 0.225
196 | ATTAGTGC | 0.105
197 | GATGACAA | 0.308
198 | CCTTGTCA | 0.342 (active)
199 | ATACAACG | 0.283
200 | AGTATCAA | 0.148
201 | AAATAACT | 0.19
202 | AGCCTACT | -0.116
203 | AGAGGATA | 0.0175
204 | AGACATGA | 0.341 (active)
205 | ATGTAAGG | 0.303
206 | CGAGGTCA | -0.0898
207 | GATGTGCC | -0.0456
208 | CTCGTGAC | -0.0131

Row | Sequence | PBM E-score
209 | CTAGCGAG | -0.138
210 | CGGTGTGA | 0.0901
211 | GAATAGCC | -0.146
212 | ACAAGTAT | 0.314 (active)
213 | TTGATCAA | 0.115
214 | CGCTGAAG | -0.19
215 | ACGTTGTA | 0.291
216 | ACTTGAAC | 0.132
217 | ACAAGGAA | 0.247
218 | ATGTCATG | 0.353 (active)
219 | AACATAAT | ≥ 0.327 (active)
220 | CCTCCGCA | -0.12
221 | ATTCATGC | 0.0406
222 | CCATACAC | 0.105
223 | ATGTCACC | 0.279
224 | AGATTTGA | 0.0967
225 | AAGTAAAG | -0.0403
226 | ATCCGCGG | -0.111
227 | AGGTACAT | 0.389 (active)
228 | CAAATACA | 0.245

Reference: the supplement of paper PMC3724861
